# Most compounds without a hit are left out; they make up all but 8.6% or so of the library.
# Marburg entry – blocks Marburg virus binding or cell entry | AID 720532 | Marburg virus pseudotype entry/binding inhibition, cell-based | Potency, µM (doses to about 49.2 µM), for inactives: top-dose activity change, negative = inhibition, hits mostly inhibitors | hit rate 6.5% among 18,000
# LASV entry inh – Lassa virus entry inhibition; Potency, µM (series often up to 49.2 µM), for the others: top-dose activity change, negative = inhibition, hits mostly inhibitors; Lassa virus pseudotyped entry inhibition, cell-based qHTS; hit rate 4.1% among 18,000
# An asterisk follows results filed as active; ? = inconclusive; . = no result given; ! = a repeat was not active; [ ] = dose if it differs, or a comment. Calls come from the whole dose curve; tested in HEK293 cells. % is set by controls: 0 for no effect and ±100 for the full control effect; potency is the fitted concentration of half-maximal effect.
SMILES,Marburg entry,LASV entry inh
CC(C)NC[C@@H](O)COc1cccc2[nH]ccc12,2%,1%
CS(=O)(=O)c1ccc(C(=O)C2C(=O)CCCC2=O)c([N+](=O)[O-])c1,33%[107 µM],-20%[107 µM]
O=C1OC2(CCCCC2)CC2=C1[C@H]1O[C@](c3ccsc3)(Cc3ccccc31)O2,35%[8.59 µM],-11%[8.59 µM]
O=C(C1CCCCC1)N1C[C@@H](O)[C@@H](n2cc(C3CC3)nn2)C[C@@H]1c1ccc(Cl)cc1,-19%,11%
CC(Cc1ccccc1)NCc1ccccc1Cl (stereo not drawn),3%,-2%
CNCCC=C1c2ccccc2CCc2ccccc21,10µM*,32µM*
CN1CCC[C@H]1c1cccnc1,6%,7%
Cc1cnc(-n2ncc(C(=O)NCCCc3ccncc3)c2C)nc1-c1ccc(F)cc1,20µM*,-12%
COC(=O)C1(C(=O)OC)Cc2conc2[C@H]1c1ccccc1,1%,5%
C=C1C2CC[C@@]3(C)C(c4ccoc4)OC(=O)C[C@@]13OC1CC(=O)C(C)(C)C(CC(=O)OC)[C@]12C (stereo partly drawn),-8%,-19%
C[C@H]1COc2cc(F)ccc2S(=O)(=O)N1,?,-11%
C[C@@]12CCC(=O)C[C@@H]1CC[C@@H]1[C@@H]2CC[C@]2(C)C(=O)CC[C@@H]12,-17%,-14%
CCN(CC)Cc1ccc(Nc2ccnc3cc(Cl)ccc23)cc1O,1.8µM*,?
Nc1ccc(S(=O)(=O)Nc2ccccc2)cc1,6%,-14%
CC(=O)Nc1ccc(C(=O)N2CCCC(c3nc(SCc4ccccn4)ncc3C)C2)cc1 (stereo not drawn),-7%,0%
CC(=O)OC[C@H]1O[C@@H](ON=C[C@@H](C)[C@H](OCc2ccccc2)C(C)C)[C@@H](OC(C)=O)[C@@H](OC(C)=O)[C@@H]1OC(C)=O,43%[8.59 µM],.
O=c1cc(-c2ccc(O)cc2)oc2cc(O[C@H]3OC(CO)C(O)C(O)C3O)cc(O)c12 (stereo partly drawn),66%,44%
CCOC(=O)CCC(=O)O[C@H]1[C@H](O[C@@H]2[C@@H](C)[C@H](O[C@H]3C[C@@](C)(OC)[C@@H](O)[C@H](C)O3)[C@@H](C)C(=O)O[C@H](CC)[C@@](C)(O)[C@H](O)[C@@H](C)C(=O)[C@H](C)C[C@@]2(C)O)O[C@H](C)C[C@@H]1N(C)C,8%,1%
NC(CSCSCC(N)C(=O)O)C(=O)O (stereo not drawn),-5%,0%
CCN(CC)CCCC(C)Nc1cc(/C=C/c2ccccc2Cl)nc2cc(Cl)ccc12 (stereo not drawn),16µM*,?
CC(C)C[C@@H](CC(=O)N[C@@H](CCCN)CC(=O)N[C@@H]1CCNC[C@H]1C(=O)N[C@H](CC(=O)N[C@@H](CCC(=O)O)CC(=O)O)Cc1ccccc1)NC(=O)[C@@H]1CCCC[C@H]1N,-20%,-5%
CCc1cc2c(c(CC)n1)CCC(=O)N2Cc1ccc(-c2ccccc2-c2nn[nH]n2)cc1,23%,0%
CN(C)C(=O)c1ccc(-c2nc(Nc3ccc(F)cc3)c3ccccc3n2)cc1,-26%,-23%
COC(=O)C1(O)CC2OC1(C)n1c3ccccc3c3c4c(c5c6ccccc6n2c5c31)C(=O)NC4 (stereo not drawn),4µM*,?
CC(=O)N1CCC[C@H]1C(=O)NCC1Cc2cc(-c3cnccn3)cc(Cl)c2O1 (stereo partly drawn),6%,-8%
SMILES,Marburg entry,LASV entry inh
CN1C[C@H](C(=O)N[C@]2(C)O[C@@]3(O)C4CCCN4C(=O)[C@H](Cc4ccccc4)N3C2=O)C[C@@H]2c3cccc4[nH]cc(c34)C[C@H]21 (stereo partly drawn),13µM*,?
CC(=O)N1CCC[C@H]1C(=O)NCC1Cc2cc(Cl)cc(-c3ccc4[nH]ccc4c3)c2O1 (stereo partly drawn),-24%,-8%
O=C(NCCN1CCOCC1)c1cnn(-c2ncc3c(n2)-c2ccccc2CC3)c1C1CC1,?,-15%
CCCCCCCCCC[n+]1cccc([C@@H]2CCCN2C)c1,6.3µM*,?
CC1=C(O)C(=O)[C@H]2O[C@@H]2C1=O,3%,11µM*
Cc1cc(=O)c(C(=O)N(C)CCc2ccccn2)c2n1-c1ccccc1SC(c1ccsc1)C2 (stereo not drawn),-2%,-8%
C=C1C[C@]23CC[C@H]4C(CO)(CO)C[C@@H](O)C[C@@]4(C)[C@@H]2CC[C@H]1C3,-12%,5%
CCOC(=O)C1OC1C(=O)NC(CC(C)C)C(=O)NCCC(C)C (stereo not drawn),3.5µM*,-3%
COc1ccc2c(c[n+](C)c3c4cc5c(cc4ccc23)OCO5)c1OC,4.5µM*,10µM*
CCCCCCCCN[C@@H](C)[C@H](O)c1ccc(SC(C)C)cc1,11µM*,-5%[17.8 µM]
COC(=O)C/C=C/[C@@H](C)[C@H](OC)c1c(Br)ccc2c1OCO2,-6%,2%
COC(=O)[C@@H](NC(=O)O[C@H]1C(=O)c2cc(OC)ccc2O[C@@H]1c1ccc(OC)c(Br)c1)C(C)C,2%,-11%
O=C(/C=C/C#Cc1cccc(NS(=O)(=O)c2ccccc2)c1)NO,?,10µM*

# Source: PubChem BioAssay (National Center for Advancing Translational Sciences (NCATS))
